ABCB6 inh MLPCN: blocks the human ABCB6 transporter. Q9NP58. K562-ABCB6 porphyrin accumulation, flow cytometry, 1 h; active compounds read low. fluorescence ratio to DMSO, % at 10 µM. 360,000 tested, 0.19% active. AID 602162;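 active means fluorescence ratio to DMSO below 75%, the collection mean minus 3 SD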;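 further: signal is porphyrin accumulated inside mitochondria; lower ratio means ABCB6 inhibition with less porphyrin fluorescence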
eIF4H inh: inhibitors of RNA binding by human eIF4H; 290,000 tested, 0.94% active; eIF4H fluorescence polarization binding assay; inhibition, % at 35 µM; AID 2012;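 further: calls also rest on retests at 20 µM and on dose response follow-up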
PHOSPHO1 block: inhibitors of human PHOSPHO1 phosphatase | recombinant PHOSPHO1, absorbance phosphatase assay | inhibition, % at 13.3 µM | 290,000 tested, 1.1% active; in the data active means inhibition above about 60%
AI-2 QS modul: Vibrio harveyi AI-2 quorum sensing modulation; AID 2094; Vibrio harveyi JMH597 AI-2 luminescence/OD600 ratio, 9 h; active compounds read low; strain lacks LuxN and CqsS sensors; 0 = neutral-control median; 300,000 tested, 0.4% active; activity change, % at 7.5 µM; in the data active means activity change below about -75%, passing the limit was not always enough;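 further: luminescence divided by OD600 gain over 9 h not by final OD600 alone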
MLLE-PAM2 inh: blocks PAM2 peptide binding to the PABP1 MLLE domain; P11940; GST-MLLE / FITC-PAM2 fluorescence polarization; inhibition, % at 20 µM; 360,000 tested, 0.36% active; in the data active means inhibition above about 35%, passing the limit was not always enough
PABP FP inh: PABP-poly(A) binding inhibition; PABP-poly(A) RNA binding, fluorescence polarization; calls only at 35 µM; 290,000 tested, 1% active; AID 2014;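 further: calls also rest on retests at 20 µM and on dose response follow-up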
A number is an active result. A selection: hits, their analogues and other compounds. The true share with any hit is near 2.6%. Unless noted, how the calls were made is not given here.

Screening Cc1cc(C(=O)CSc2nnnn2C)c(C)n1C1CC1 returned ABCB6 inh MLPCN inactive, eIF4H inh inactive, PHOSPHO1 block inactive, AI-2 QS modul inactive, MLLE-PAM2 inh inactive and PABP FP inh inactive.
Screening O=C(Cn1cnc2sc3c(c2c1=O)CCCC3)NCC(=O)Nc1ccccc1F returned ABCB6 inh MLPCN inactive, eIF4H inh inactive, PHOSPHO1 block inactive, AI-2 QS modul inactive, MLLE-PAM2 inh inactive and PABP FP inh inactive.
For CCOCCCn1c(-c2ccc(Cl)cc2)n[nH]c1=S the results were ABCB6 inh MLPCN inactive, eIF4H inh inactive, PHOSPHO1 block 99, AI-2 QS modul inactive, MLLE-PAM2 inh inactive and PABP FP inh inactive.
Screening CN(C)c1ccc(NC(=S)Nc2ccc3c(c2)c(=O)n(C)n3-c2ccc(C(C)(C)C)cc2)cc1 returned ABCB6 inh MLPCN inactive and MLLE-PAM2 inh inactive.
COc1ccc(/C=N/NC(=O)c2ccccc2O)cc1Cn1cc([N+](=O)[O-])cn1 was read as ABCB6 inh MLPCN inactive, eIF4H inh inactive, PHOSPHO1 block inactive, AI-2 QS modul inactive, MLLE-PAM2 inh inactive and PABP FP inh inactive.
For COc1cccc(Oc2ccc(N)cn2)c1 the results were ABCB6 inh MLPCN inactive, eIF4H inh inconclusive, PHOSPHO1 block inactive, AI-2 QS modul inactive, MLLE-PAM2 inh inactive and PABP FP inh inconclusive.
For COc1ccc(NC(=O)c2cc(C3CCCCN3C(=O)c3ccc(Cl)cc3)on2)c(C)c1 (stereo not given) the results were ABCB6 inh MLPCN inactive and MLLE-PAM2 inh inactive.
Screening CCCc1cc(=O)oc2c(CN3CCCC3)c(O)c(Cl)cc12 returned ABCB6 inh MLPCN inactive, eIF4H inh 108.0, PHOSPHO1 block inactive, AI-2 QS modul inactive, MLLE-PAM2 inh inactive and PABP FP inh active.
CCOC(=O)CSC1=C(C#N)C(c2ccc(F)cc2)C(C(C)=O)=C(C)N1 (stereo not given) was read as ABCB6 inh MLPCN inactive, eIF4H inh inactive, PHOSPHO1 block 79, AI-2 QS modul inactive, MLLE-PAM2 inh inactive and PABP FP inh inactive.
Screening CC(=O)OC[C@@H]1CN(Cc2ccccc2)C[C@H](n2cnc3c(N4CCOCC4)ncnc32)O1 returned ABCB6 inh MLPCN inactive and MLLE-PAM2 inh inactive.
`CC(C)CNc1ncnc2c1ncn2[C@H]1CN(Cc2cccs2)C[C@@H](CO)O1` gave ABCB6 inh MLPCN inactive and MLLE-PAM2 inh inactive.
Screening CC(C)OCCCn1c(=NC(=O)c2ccncc2)c(C#N)cc2c(=O)n3ccccc3nc21 returned ABCB6 inh MLPCN inactive, eIF4H inh inconclusive, PHOSPHO1 block 98, AI-2 QS modul inactive, MLLE-PAM2 inh inactive and PABP FP inh inconclusive.
C=C(C)c1cccc(C(C)(C)NC(=O)NCc2ccncc2)c1 was read as ABCB6 inh MLPCN inactive, eIF4H inh inactive, PHOSPHO1 block 65.6, AI-2 QS modul inactive, MLLE-PAM2 inh inactive and PABP FP inh inactive.
For N/C(Cc1cccc2ccccc12)=N\OC(=O)c1cccs1 the results were ABCB6 inh MLPCN inactive, eIF4H inh 83.6, PHOSPHO1 block inactive, AI-2 QS modul inactive, MLLE-PAM2 inh inactive and PABP FP inh active.
Screening O=c1c2ccccc2nc2n1C(CBr)CS2 (stereo not given) returned ABCB6 inh MLPCN inactive, eIF4H inh inactive, PHOSPHO1 block inactive, AI-2 QS modul inactive, MLLE-PAM2 inh inactive and PABP FP inh inactive.
`CCCCOc1ccc(/C=C2/Sc3ccccc3C2=O)cc1` gave ABCB6 inh MLPCN inactive, eIF4H inh inactive, PHOSPHO1 block inactive, AI-2 QS modul inactive, MLLE-PAM2 inh inactive and PABP FP inh inactive.
Screening CCOC(=O)C(C)Sc1nc2c(c(=O)[nH]c(=O)n2C)n1C/C=C(/C)Cl (stereo not given) returned ABCB6 inh MLPCN inactive, eIF4H inh inactive, PHOSPHO1 block 65, AI-2 QS modul inactive, MLLE-PAM2 inh inactive and PABP FP inh inactive.
`COC(=O)c1cc(S(=O)(=O)NC2CCC(C)CC2)cn1C` (stereo not given) gave ABCB6 inh MLPCN inactive, PHOSPHO1 block 64.0, AI-2 QS modul inactive and MLLE-PAM2 inh inactive.
For O=C1NC[C@@H](CCCCN2C[C@H](Cc3ccccc3)N(CCc3ccccc3)C(=O)C2=O)N(CCc2ccccc2)C1=O the results were ABCB6 inh MLPCN inactive.
Screening Cc1ccc(C2=NNC(C(O)C(O)C(O)CO)S2)cc1 (stereo not given) returned ABCB6 inh MLPCN inactive, eIF4H inh inactive, PHOSPHO1 block 83.5, AI-2 QS modul inactive, MLLE-PAM2 inh inactive and PABP FP inh inactive.
Screening NC(=S)n1[nH]c(-c2ccc([N+](=O)[O-])cc2)c(N=Nc2ccccc2[N+](=O)[O-])c1=O returned ABCB6 inh MLPCN inactive, eIF4H inh inactive, PHOSPHO1 block inactive, MLLE-PAM2 inh inactive and PABP FP inh inactive.
